ChEMBL document CHEMBL4513216, “Probing the Open Global Health Chemical Diversity Library for Multistage-Active Starting Points for Next-Generation Antimalarials” (ACS Infect Dis, 2020)
The campaign covered roughly 68,000 compounds. About 2,700 (4%) showed an effect of 50% or more. Shown is part of a subset that was picked to be rich in strong results.

Tested on: Plasmodium berghei
Test: Screen against P. berghei liver stage (PbLuc), transformed with Luciferase, at 2uM
Format: functional, HepG2
Details: tested at 2 uM

Compound | INHIBITION [%]
CCCC1COCCN1Cc1ccc(C(=O)O)cc1 (configuration not stated) | 55.7
CN(C)c1nccc(-c2cnc(N(C)C)[nH]c2=O)n1 | 51.32
Cc1nc(CN2CCCC(NCCc3ccccc3Cl)C2)no1 (configuration not stated) | 56.67
CC(C)c1cccc(CSc2nnc(CN3CCCC3=O)o2)n1 | -12.97
O=C1COc2c(cccc2C(=O)N2CCCC2Cn2cccn2)N1 (configuration not stated) | 24.56
Cc1nc(NCc2ccccc2)cc(C(C)Cn2nc(C)c(C)c2C)n1 (configuration not stated) | -30.88
CCOCC1CN(c2ccc(C)nn2)Cc2cnn(CC)c21 (configuration not stated) | -3.65
CC[C@@H]1N(CC2CCC2)CCC[C@]12CCC(=O)N2Cc1ccncc1 | 12.28
CC(C)n1ncc2c1NC(=O)CC21C(=O)Nc2c(Cl)ccc(Cl)c21 (configuration not stated) | -40.36
O=C(NC1CCN(Cn2nc(-c3ccccc3)oc2=O)CC1)C1CC1 | -0.69
Cc1cc(C(F)(F)F)nc(N2CCN(Cc3nccn3C)CC2)n1 | 10.91
O=C(CN1CCC2(CCCN(CCO)C2=O)C1)NCCc1ccccc1 (configuration not stated) | -27.89
CN(Cc1cncs1)C1CCN(C(=O)OC(C)(C)C)CC1 | 12.83
Cc1nn(C)c(N(C)C)c1CNC(C)COc1cccc(F)c1 (configuration not stated) | 34.83
Cc1ccnn1CCCNC(=O)C1CCN(S(C)(=O)=O)CC1 | -11.34
O=S(=O)(c1cccs1)N1CCN(Cc2nc(-c3ccco3)cs2)CC1 | 29.89
O=C(Nc1cc(CCC2CCN(CCO)CC2)ccn1)c1ccccn1 | 35.19
CC(CCN(C)C)NC(=O)c1cccc(C(F)(F)F)c1F (configuration not stated) | 52.38
CC(C)(C)CC(=O)NCCn1nc(C2CCNC2)c2cccnc21 (configuration not stated) | 21.13
CCN(C)C(=O)[C@H]1C[C@@](CC(C)C)(C(=O)OC)N(C)[C@H]1c1cccnc1 | 59.03
Nc1nc2c(c(NCc3nccs3)n1)CCN(CC1CCCC1)CC2 | -1.29
CN(C)CCn1ccnc1C1CCCN(c2nccc3ccccc23)C1 (configuration not stated) | 49.94

Compound | INHIBITION [%]
CC(C)(C)c1coc([C@@H]2COCCN2Cc2c[nH]c3ccccc23)n1 | 27.44
COc1cccc(NC(=O)N(CCO)Cc2ccsc2)c1 | -75.39
O=C(Cc1ccccn1)N1CCc2nc(-c3cnccn3)nc(O)c2C1 | 41.31
CS(=O)(=O)N1CCN(c2cc(-n3cccc3)ncn2)CC1 | 19.08
c1ccc(OC2COC3(CCN(Cc4ccccn4)CC3)C2)cc1 (configuration not stated) | 62.15
O=C(Cc1c(F)cccc1F)N1CCN(CC(=O)N2CCCC2)CC1 | 57.95
CC(C)[C@@H]1CN(C(=O)CN(C)Cc2ccc(F)cc2)C[C@H]1C(=O)O | 72.49
CN1CC2(CCN(Cc3ncc[nH]3)CC2)CC1=O | 73.62
CC(C)OCCNC1(c2ccc(Cl)cc2)CCOCC1 | -17.01
O=C(c1ncccn1)N1C[C@@H]2CN(Cc3cccnc3)CCO[C@@H]2C1 | 22.62
CCn1nccc1CNC(=O)CCC1CCCC1 | 59.21
COCCNC(=O)[C@@]12CCO[C@@H]1CCN(Cc1cc(C)on1)C2 | 10.43
Cc1nc(-c2ccsc2)ccc1C(=O)NCCN1CCOCC1 | 13
CS(=O)(=O)c1ccc(Cl)c(C(=O)NCCC2=CCCCC2)c1 | 6.92
C1CC(N2Cc3nnn(CC4CC4)c3C(COCC3CC3)C2)C1 (configuration not stated) | 10.71
c1ccc(CN2CCC(CCNc3ncnc4c3CCNCC4)C2)cc1 (configuration not stated) | 31.3
CC(C)(C)C(O)CN1CCN(Cc2cccc(C#N)c2)CC1 (configuration not stated) | -4.89
CC(C)c1nc(CN2CCOC(Cn3cncn3)C2)cs1 (configuration not stated) | 11.2
O=C1NCCO[C@H]2CN(C(=O)CCc3ccccc3Cl)CC[C@@H]12 | 46.58
COCCN1C=NC2(CCC(C(=O)Nc3ccc(C)cc3)CC2)C1=O (configuration not stated) | -76.06
CCc1nnc2n1CCN(Cc1cc(Cl)c3c(c1)OCCCO3)C2 | -3.57
COc1ccc(OC2CCN(C(=O)CCc3n[nH]c(C)n3)CC2)cc1 | -2.77

Compound | INHIBITION [%]
O=C(c1cccc(Cl)c1Cl)N1CCN(CC(O)Cn2cccn2)CC1 (configuration not stated) | 65.3
CNC(=O)c1cccnc1NCCOc1ccc(CC#N)cc1 | 54.29
CN(C)C(C(=O)N1CCN(CCn2cccc2)CC1)c1cccc(F)c1 (configuration not stated) | 69.67
Cc1ccc(NS(=O)(=O)c2c[nH]c3ncccc23)nc1 | -27.36
Cc1n[nH]c(C)c1NC(=O)CN1CCc2c(nc(C3CC3)n2C)C1 | 47.57
Cc1ncc(CNC(=O)CCc2ccccc2F)c(C2CCCN2C)n1 (configuration not stated) | 4.66
CCn1cnnc1C1CCN(C(=O)c2cc(OC)ccc2OC)CC1 | -33.61
COc1cc(CCC(=O)NC(C)(C)C)ccc1OCC(F)(F)F | -1.02
CC(C)c1ccc2c(c1)CCCN2C(=O)CN(C)S(C)(=O)=O | -20.21
O=C(Cn1cnnn1)NCC1(O)CCCc2ccccc21 (configuration not stated) | -4.62
CSCC[C@H](N)C(=O)NCc1cc2n(n1)CCCN(C1CCCCC1)C2 | -46.68
CCOCc1nnc(NCc2cccnc2)o1 | 54.29
O=C(Cn1cc(I)cn1)N1CCCC1 | 34.34
COC(=O)[C@@H]1CN(C(=O)Nc2ccccc2)CCN1C(C)=O | -21.22
c1cncc(-c2nccc(CN3CCC(N4CCCCC4)CC3)n2)c1 | 25.72
CCCc1cnc(C)nc1N1CCC(Cc2cccc(C(N)=O)c2)C1 (configuration not stated) | -9.75
Cc1nn(C)cc1Cn1c(=O)ccc2ccccc21 | 51.36
O=C(CN(C1=NCCCCC1)c1ccc(Cl)cc1)c1ccccc1 | -65.06
CC(=O)N1CCC(NC(C)c2cnn(-c3ccc(F)cc3F)c2C)CC1 (configuration not stated) | 79.21
Cn1cc(S(=O)(=O)Nc2ccc3[nH]c(C4CCC4)nc3c2)cn1 | 48.21
CC(=O)N1CCCCCC1C1CCN(Cc2nnc(C(C)(C)C)o2)CC1 (configuration not stated) | 30.82
CCc1nn(C)c2[nH]nc(NC(=O)c3cccnc3NC(C)C)c12 | 54.87

Compound | INHIBITION [%]
CCS(=O)(=O)NCC1OCCc2cn(CC3CCOCC3)nc21 (configuration not stated) | 62.4
Cc1cc(-c2cnn(CCNC(=O)C3CC3)c2C2CC2)on1 | -39.92
Cc1nc(C)n(CC2CN(CCOc3cccc(C#N)c3)CCO2)n1 (configuration not stated) | -5.15
COCc1nc(C2CC2)nn1-c1ccccc1Cl | 72.05
CCCc1nc(CN2CCOC(Cn3cncn3)C2)cs1 (configuration not stated) | 53.98
CCc1ccc(CN(C)c2ccc(-c3nc(COC)no3)cn2)nc1 | 10.65
CCn1c(C2CCN(C(=O)c3ccc4sc(C)nc4c3)CC2)n[nH]c1=O | 26.49
CC(C)[C@@H]1CN(C(=O)CN(C)Cc2ccccc2)C[C@H]1C(=O)O | 35.46
Cc1ccc(N2C[C@H](C(=O)NCC3CC3)[C@@H]3CCO[C@@H]3C2)nn1 | -2.72
Cc1ccc(C(=O)N2CCCC(n3cncn3)C2)o1 (configuration not stated) | 14.17
CCSCC(C)NCc1nncn1C1CCCCC1 (configuration not stated) | 37.3
CN(C)CCN1C2(CCN(Cc3nccs3)C2)c2ccccc2S1(=O)=O (configuration not stated) | 31.25
COc1ccc(N2CCC(N(C)C(C)C(=O)N(C)C)CC2)cc1 (configuration not stated) | -2.89
COc1ncc(-c2nccn2CCN(C)C)cn1 | -37.29
c1cc(CN2CCC(c3nnc4n3CCCCC4)CC2)c2nonc2c1 | -60.89
CCc1nc(CCNC(=O)NC2CC(=O)N(C(C)(C)C)C2)cs1 (configuration not stated) | 3.62
Clc1cnc(NCc2ccccc2N2CCOCC2)nc1 | -2.35
CC(=O)N1C(CN2CCCC2)C[C@@H]2CN(C(=O)c3ccoc3)CC[C@@H]21 (some centres not stated) | 4
CCCNC(=O)CN1CCOC(CC)C1 (configuration not stated) | 60.52
O=C(c1ccoc1)N1CCn2cnc(COCC3CC3)c2C1 | 41.79
Cc1ccc2c(c1)C1(CCN(C(N)=O)CC1)CN2C(=O)N(C)C | -22.42
CN(Cc1cccc(F)c1)C(=O)CN1CCCCC1Cn1cncn1 (configuration not stated) | 3.3

Compound | INHIBITION [%]
Cc1nc(N2CCCC2)nc2c1CCN(C(=O)NC(C)C)CC2 | -4.2
CC(C)(C)c1cn(C2CCN(C(=O)c3cnccn3)CC2)nn1 | 50.4
O=C(c1ccc(F)cc1F)N1C[C@@H](O)[C@H](N2CCOCC2)C1 | 13.51
CCc1nc(CNC(C)c2cccc(N3CCCC3=O)c2)cs1 (configuration not stated) | 0.45
CC(C)c1nc(CSc2nnc(-c3cccs3)n2CC(N)=O)no1 | 51.4
CC(=O)NCCCSC1CCCN(c2ccccc2F)C1=O (configuration not stated) | 9.13
O=C1CCSCC(C(=O)N2CCCCC2)N1 (configuration not stated) | 39.58
O=C(NC1CCN(c2ccccc2OC(F)F)C1)c1c[nH]nn1 (configuration not stated) | 31.3
CN(C)C(=O)c1cnc2n1CCN(Cc1ccccc1)C2 | -26.24
Cc1noc(C(C)C)c1C(=O)NCCCN1CCNCC1 | 43.16
O=C(N[C@@H]1CN(Cc2ccoc2)C[C@@H]2CCCO[C@@H]21)C1CCC1 | -8.62
Cc1cc(C)n(C2CCCN(C(=O)c3ccnc(N(C)C)c3)C2)n1 (configuration not stated) | 3.17
CS(=O)(=O)N1CCN(C(=O)c2cncs2)CC(C(N)=O)C1 (configuration not stated) | -33.32
CC(C)(N)c1cn(C2CCN(C(=O)CCC3CCCCC3)CC2)nn1 | 20.08
Cc1cnc(N2C[C@H]3CN(Cc4csc(C)n4)C(=O)[C@H]3C2)nc1 | 22.18
Cc1ccnc(NC(=O)C2CCCO2)c1 (configuration not stated) | 23.39
Cc1ccccc1C(=O)N1CCC2(CC1)CC(c1cnn(C)c1)CO2 (configuration not stated) | 42.27
O=C(NC1CC1)C1=CC2(CCN(CC3CC3)CC2)c2ccccc21 | 11.73
CCOCC1CN(S(C)(=O)=O)Cc2cnn(C)c21 (configuration not stated) | 18.97
